From ChEMBL document CHEMBL4513141, “CO-ADD screening of NIH (USA) - Clinical Collection” (2021) come the findings set out here.

The structures appear in SMILES notation. Potency and affinity values are given separately.

The experiment concerns Escherichia coli. To be noted: Concentration 20 uM; ASSAY_TEST Inhibition of Bacterial Growth; detection method Absorption (OD600); MEDIA CAMHB; plate type 384well; NBS; CORNING #3640; time 18 hr.
For the molecule `CCCc1nc(C(C)(C)O)c(C(=O)OCc2oc(=O)oc2C)n1Cc1ccc(-c2ccccc2-c2nnn[nH]2)cc1` [OLMESARTAN MEDOXOMIL], the Inhibition is -6.4%.
The result for `COC(=O)CCc1ccc(OCC(O)CNC(C)C)cc1.Cl` (stereo not drawn) [ESMOLOL HYDROCHLORIDE] reads -0.36%; that for `CC(CCCCC(=O)Nc1ccc(C(F)(F)F)cc1)NCCc1c[nH]cn1.O=C(O)/C=C\C(=O)O.O=C(O)/C=C\C(=O)O` (stereo not drawn), 3.85%; that for `CC1(C)C[C@@H]1C(=O)N/C(=C\CCCCSC[C@H](N)C(=O)O)C(=O)[O-].[Na+]` [CILASTATIN SODIUM], -0.62%.
On to `CCN1CC(CCN2CCOCC2)C(c2ccccc2)(c2ccccc2)C1=O.Cl` (stereo not drawn), for which the Inhibition was determined as 2.66%.
On to `C#C[C@]1(O)CC[C@H]2[C@@H]3CCC4=Cc5oncc5C[C@]4(C)[C@H]3CC[C@@]21C` [DANAZOL], for which the Inhibition is listed as -2.5%.
With `CN(C)CCCSc1ccccc1NC(=O)/C=C/c1ccccc1.Cl.O`, the Inhibition worked out at 3.24%.
In the case of `Cc1sc(N)c(C(=O)c2cccc(C(F)(F)F)c2)c1C`, the Inhibition is given as -1.03%.
The result for `Cc1cc2c(s1)Nc1ccccc1N=C2N1CCN(C)CC1` [OLANZAPINE] reads 0.45%; that for `COc1cc2nc(N3CCN(C(=O)C4COc5ccccc5O4)CC3)nc(N)c2cc1OC` (stereo not drawn) [DOXAZOSIN], 5.29%; that for `CCN(CC)CCNC(=O)c1ccc(N)cc1.Cl` [PROCAINAMIDE HYDROCHLORIDE], -0.2%.
As for `Nc1nc(O)c2ncn(CCC(CO)CO)c2n1` [PENCICLOVIR], the Inhibition is on record as 2.89%.
In the case of `COc1ccc(OC)c(C(O)CNC(=O)CN)c1.Cl` (stereo not drawn) [MIDODRINE HYDROCHLORIDE], the Inhibition worked out at 4.77%.
The result for `Cc1cccc(CN2CCN(C(c3ccccc3)c3ccc(Cl)cc3)CC2)c1.Cl.Cl` (stereo not drawn) reads 2.8%; that for `C[C@H]1C[C@@H]2[C@H]([C@@H](O)C[C@@]3(C)[C@H]2CC[C@]3(O)C(=O)CO)[C@@]2(C)C=CC(=O)C=C12` [METHYLPREDNISOLONE], 5%.
Consider `CC(C)(C)C(O)/C=C/c1ccc2c(c1)OCO2` (stereo not drawn) [STIRIPENTOL], for which the Inhibition is 6.07%.
For `CC(=O)C1(O)CCC2C3CC(C)C4=CC(=O)C=CC4(C)C3(F)C(O)CC21C` (stereo not drawn), the Inhibition is given as 2.15%.
Next, `COc1cc([C@@H]2c3cc4c(cc3[C@@H](O[C@@H]3O[C@@H]5CO[C@@H](C)O[C@H]5[C@H](O)[C@H]3O)[C@H]3COC(=O)[C@H]23)OCO4)cc(OC)c1O` [ETOPOSIDE]: -0.07%; `CC(=O)OCC(=O)[C@@]1(O)CC[C@H]2[C@@H]3C[C@H](C)C4=CC(=O)C=C[C@]4(C)[C@H]3[C@@H](O)C[C@@]21C` [METHYLPREDNISOLONE ACETATE]: -0.44%; `CCCSc1ccc2[nH]c(NC(=O)OC)nc2c1` [ALBENDAZOLE]: 1.87%.
For the molecule `CN1C(=O)CC[C@H]1c1cccnc1` [COTININE], the Inhibition is on record as 7.12%.
As for `CC(C)(C)NC(=O)[C@H]1CC[C@H]2[C@@H]3CC[C@H]4NC(=O)C=C[C@]4(C)[C@H]3CC[C@]12C` [FINASTERIDE], the Inhibition is recorded as -5.85%.
The result for `CCCNC(=O)NS(=O)(=O)c1ccc(Cl)cc1` [CHLORPROPAMIDE] reads 2.94%; that for `Nc1nc(Cl)nc2c1ncn2[C@@H]1O[C@H](CO)[C@@H](O)[C@H]1O`, 3.01%.
Regarding `CC(=O)SCC(Cc1ccccc1)C(=O)NCC(=O)OCc1ccccc1` (stereo not drawn) [RACECADOTRIL], the Inhibition was -5.63%.
Next, `COc1cc(OC)c(C(=O)CCCN2CCCC2)c(OC)c1.Cl`: 2.85%; `CC(C)(C(=O)c1cccnc1)c1cccnc1` [METYRAPONE]: 6.34%.
In the case of `C[C@H]1O[C@@H](O[C@H]2[C@@H](O)C[C@H](O[C@H]3[C@@H](O)C[C@H](O[C@H]4CC[C@@]5(C)[C@H](CC[C@@H]6[C@@H]5C[C@@H](O)[C@]5(C)C(C7=CC(=O)OC7)CC[C@]65O)C4)O[C@@H]3C)O[C@@H]2C)C[C@H](O)[C@@H]1O` (stereo partly drawn), the Inhibition is given as -7.29%.
The result for `CN(C)CCC(c1ccc(Cl)cc1)c1ccccn1.O=C(O)/C=C\C(=O)O` (stereo not drawn) [CHLORPHENIRAMINE MALEATE] reads 7.3%; that for `CC1(C)O[C@@H]2C[C@H]3[C@@H]4C[C@H](F)C5=CC(=O)C=C[C@]5(C)[C@H]4[C@@H](O)C[C@]3(C)[C@]2(C(=O)CO)O1` [FLUNISOLIDE], 3.33%; that for `N[C@@H](Cc1cc(I)c(Oc2cc(I)c(O)c(I)c2)c(I)c1)C(=O)O` [LEVOTHYROXINE], -12.96%.
Next, `O=C1C(CC[S+]([O-])c2ccccc2)C(=O)N(c2ccccc2)N1c1ccccc1` (stereo not drawn) [SULFINPYRAZONE]: 6.57%; `CCCCC(=O)N(Cc1ccc(-c2ccccc2-c2nnn[nH]2)cc1)[C@H](C(=O)O)C(C)C`: 3.3%; `CN(CCOc1ccc(NS(C)(=O)=O)cc1)CCc1ccc(NS(C)(=O)=O)cc1` [DOFETILIDE]: 6.72%.
As to `Cc1nc2ccccn2c(=O)c1CCN1CCC(C(=O)c2ccc(F)cc2)CC1` [PIRENPERONE], the Inhibition was 7.4%.
Next, `Nc1nc2c(ncn2COC(CO)CO)c(=O)[nH]1` [GANCICLOVIR]: 0.63%.
The result for `Cl.O[C@@H](c1cc(C(F)(F)F)nc2c(C(F)(F)F)cccc12)[C@H]1CCCCN1` reads 7.08%; that for `CCOC(=O)[C@H](CCc1ccccc1)N[C@H]1CCc2ccccc2N(CC(=O)O)C1=O.Cl` [BENAZEPRIL HYDROCHLORIDE], 0.93%.
